PubChem BioAssay (Tox21)
Inconclusive results are not listed. Calls of active or inactive are those of the source. The call rests on the fitted dose curve.

Target: Progesterone receptor (Homo sapiens) (UniProt P06401)
Test: qHTS assay to identify small molecule agonists of the progesterone receptor (PR) signaling pathway (AID 1346784); further: nearly all actives have a fitted effect of over 30% in size
Conditions: PR-UAS-bla HEK293T, beta-lactamase FRET ratio, 16 h; series mostly up to 92.4 µM
Description: U.S. Tox21 Program National Center for Advancing Translational Sciences [NCATS] NIH Chemical Genomics Center [NCGC] U.S. Environmental Protection Agency [EPA] National Institutes of Environmental Health Sciences [NIEHS] National Toxicology Program [NTP] U.S. Food and Drug Administration [FDA] […] Endocrine disrupting chemicals (EDCs) and their interactions with steroid hormone receptors like PR causes disruption of normal endocrine function. To identify the compounds that activate PR signaling, a PR-UAS-bla GripTite cell line i.e. PR-UAS-bla HEK 293T (Invitrogen, Carlsbad, CA, USA) containing a beta-lactamase reporter gene under the control of an Upstream Activator Sequence (UAS) was used to screen Tox21 10K compound library.
Tox21 Assay Protocol Summary: PR-UAS-bla HEK 293T cells were dispensed at 3,000 cells/5 uL of assay medium containing 2% charcoal stripped FBS per well into black wall/clear-bottom 1536-well plates using a Multidrop Combi (ThermoFisher Scientific, Waltham, MA) dispenser. After the assay plates were incubated at a 37C and 5% CO2 for 6hr, 23 nL of compounds dissolved in DMSO, positive controls or DMSO only was transferred to the assay plate by a Pintool station (Kalypsys, San Diego, CA). The plates were incubated at 37C and 5% CO2 for 16hr. Then 1 uL of LiveBLAzer B/G FRET substrate was added using a BioRAPTR FRD (Flying Reagent Dispenser, Aurora Discovery, San Diego, CA). After the plates were incubated at room temperature for 2 hours, fluorescence intensity was measured by an Envision plate reader (PerkinElmer, Shelton, CT).

Sequence of Progesterone receptor (Homo sapiens) (P06401 whole entry, looked up): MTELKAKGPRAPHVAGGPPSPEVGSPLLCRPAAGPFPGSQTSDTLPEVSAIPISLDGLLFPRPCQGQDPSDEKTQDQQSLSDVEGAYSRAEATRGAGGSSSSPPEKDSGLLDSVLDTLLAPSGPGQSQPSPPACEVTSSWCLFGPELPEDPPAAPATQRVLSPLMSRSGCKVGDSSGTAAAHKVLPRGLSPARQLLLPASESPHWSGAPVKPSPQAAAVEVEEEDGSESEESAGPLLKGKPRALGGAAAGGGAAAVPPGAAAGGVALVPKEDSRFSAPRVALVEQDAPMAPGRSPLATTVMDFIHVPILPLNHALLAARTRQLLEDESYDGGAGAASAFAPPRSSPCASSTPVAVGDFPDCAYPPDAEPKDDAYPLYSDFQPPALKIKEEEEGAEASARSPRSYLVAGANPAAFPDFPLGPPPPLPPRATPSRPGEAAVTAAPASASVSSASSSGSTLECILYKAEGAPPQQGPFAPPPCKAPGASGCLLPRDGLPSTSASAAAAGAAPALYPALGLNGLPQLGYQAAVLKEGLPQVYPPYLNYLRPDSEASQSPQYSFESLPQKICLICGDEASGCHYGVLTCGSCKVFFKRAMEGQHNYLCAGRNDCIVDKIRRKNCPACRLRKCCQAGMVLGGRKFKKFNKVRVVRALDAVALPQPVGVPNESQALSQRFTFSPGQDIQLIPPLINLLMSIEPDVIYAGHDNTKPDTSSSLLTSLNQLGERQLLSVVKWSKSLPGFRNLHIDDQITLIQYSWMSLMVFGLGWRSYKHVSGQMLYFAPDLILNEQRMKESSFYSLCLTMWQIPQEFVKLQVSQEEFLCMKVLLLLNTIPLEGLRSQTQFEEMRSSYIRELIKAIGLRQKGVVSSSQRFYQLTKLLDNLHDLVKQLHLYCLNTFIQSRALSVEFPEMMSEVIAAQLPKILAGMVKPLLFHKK

SMILES | outcome
CCOc1nc2cccc(C(=O)O)c2n1Cc1ccc(-c2ccccc2-c2nn[nH]n2)cc1 | inactive
COc1ccccc1OC(=O)Oc1ccccc1OC | inactive
Cc1c(Cn2ccnc2)c2ccccc2n1CCC(=O)O | inactive
C=C(C)C(=O)OCCOc1ccccc1 | inactive
C[C@@H](C1=C(CCN(C)C)Cc2ccccc21)c1ccccn1 | inactive
CC(C)(C)c1ccc(OCC2CO2)cc1 (stereo not given) | inactive
O=C(/C=C/c1ccc(O)c(O)c1)O[C@@H]1C[C@](O)(C(=O)O)C[C@@H](O)[C@H]1O | inactive
O=C(CC(=O)c1ccccc1)c1ccccc1 | inactive
CCCC[C@H]1CN(CC2CCOCC2)C(=O)OC12CCN(C1(C)CCN(C(=O)c3c(C)ncnc3C)CC1)CC2 | inactive
c1ccc(OCc2ccc(CCCN3CCOCC3)cc2)cc1 | inactive
Cc1nc2ccccc2n1Cc1ccc(Cl)cc1 | inactive
CC(=O)SCc1ccco1 | inactive
CC[C@@H]1C[C@H](N(Cc2cc(C(F)(F)F)cc(C(F)(F)F)c2)C(C)=O)c2cc(C(F)(F)F)ccc2N1C(=O)OC(C)C | inactive
CC[C@H](C)[C@@H](C(=O)O)n1sc2ccccc2c1=O | inactive
CCCCC(CC)(CO)CO | inactive
O=S1(=O)c2cccc3cccc(c23)N1CCCN1CCN(c2ccc(F)cc2)CC1 | inactive
COc1cc(C(C)(C)C)c(O)c(C(C)(C)C)c1 | inactive
Cc1ccc(C(=O)C(C)CN2CCCCC2)cc1 (stereo not given) | inactive
COCCCCCCCCOCCC[Si](C)(O[Si](C)(C)C)O[Si](C)(C)C | inactive
N#CCc1cccc(C(F)(F)F)c1 | inactive

SMILES | outcome
CC1CCc2cc(F)cc3c(=O)c(C(=O)O)cn1c23 (stereo not given) | inactive
CCCc1ccccc1 | inactive
CC(=O)OC/C=C/c1ccccc1 | inactive
O=C(c1ccc(O)cc1)c1ccc(O)cc1 | inactive
CCN(CC)CCOC(=O)C1(c2ccccc2)CCCC1 | inactive
Oc1ccc(C(O)CNCCCCCCNCC(O)c2ccc(O)c(O)c2)cc1O (stereo not given) | inactive
CC(=O)N(CC(=O)N(C)C)c1ccccc1 | inactive
Cc1ccccn1 | inactive
CC(C)CC=O | inactive
CNS(=O)(=O)Cc1ccc2[nH]cc(CCN(C)C)c2c1 | inactive
Cc1occc1S | inactive
CCOC(=O)CC(=O)c1cc(F)c(Cl)nc1Cl | inactive
CCCCCC(CO)CCC (stereo not given) | inactive
C1=Cc2ccccc2C1 | inactive
CC(CN)CCCN (stereo not given) | inactive
CC1(C)CCC(C)(C)c2cc(NC(=O)c3ccc(C(=O)O)cc3)ccc21 | inactive
Cc1ccccc1N=Nc1ccc(N=Nc2c(O)ccc3ccccc23)c(C)c1 | inactive
CCCCOC(=O)/C=C\C(=O)OCCCC | inactive
CCCC(=O)OCC | inactive
C=CCCCCCC | inactive
